# Target: Fibroblast growth factor 10 (Homo sapiens) (UniProt O15520)
# Experiment: FGF10 binders on small-molecule microarrays, primary screen, biochemical, small-molecule microarray, 635 nm fluorescence (AID 1102)
# Settings: FGF10 binding, fluorescence 635 nm, higher = more signal
# Sequence of Fibroblast growth factor 10 (Homo sapiens) (O15520 whole entry, looked up): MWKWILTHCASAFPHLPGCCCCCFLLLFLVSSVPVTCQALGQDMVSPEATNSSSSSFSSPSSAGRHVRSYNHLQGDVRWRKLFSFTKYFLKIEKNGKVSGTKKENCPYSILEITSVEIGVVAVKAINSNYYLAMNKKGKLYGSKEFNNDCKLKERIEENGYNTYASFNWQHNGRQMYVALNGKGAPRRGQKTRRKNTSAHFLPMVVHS
row,SMILES,composite z-score
1,CCOC(=O)C1=CCC(c2ccc(C)cc2)N(S(=O)(=O)c2ccc(C)cc2)C1 (stereo unspecified),0.129
2,CN(C)CCCNC(=O)[C@@]1(c2ccc([N+](=O)[O-])cc2)CC(=O)N(C2CCCCC2)[C@@H]1c1ccc(CO)cc1,-0.105
3,CC(=O)N1Cc2ccccc2C[C@@]2(COC(c3ccc(OCCCO)cc3)=N2)C1=O,0.649
4,COCCOC(=O)N1C(=O)[C@@]2(c3cc(C#CC4=CCCCC4)ccc31)[C@H](C(=O)Nc1nc3ccccc3s1)[C@H]1C(=O)O[C@H](c3ccccc3)[C@H](c3ccccc3)N1[C@@H]2c1ccc(OCCO)cc1,0.945
5,C=CC[C@]1(C(=O)N2CCCCC2)N=C(c2ccc(OCCCO)cc2)O[C@H]1c1ccccc1,0.228
6,O=C1NCC(=O)N2[C@@H]1C[C@@H](C(=O)O)[C@H]2c1cccc(OCCO)c1,1.38
7,O=C1O[C@H](c2ccccc2)[C@H](c2ccccc2)N2[C@H]1[C@@H](C(=O)O)[C@]1(C(=O)Nc3ccc(C#CCCO)cc31)[C@H]2c1ccc(O)cc1,-0.378
8,C=CCOC(=O)[C@H]1[C@@H]2C(=O)O[C@@H](c3ccccc3)[C@@H](c3ccccc3)N2[C@@H](c2ccc(OCCOC(=O)[C@@H]3C[C@@H]4C(=O)N[C@@H](CCCCN(C)C)C(=O)N4[C@@H]3c3ccc(O)cc3)cc2)[C@]12C(=O)Nc1ccc(I)cc12,0.735
9,CC(C)(C)OC(=O)CC[C@]12N=C(c3ccc(OCCCO)cc3)O[C@H]1c1ccccc1N(CCS(=O)(=O)c1ccccc1)C2=O,0.905
10,CN(C)C(=O)[C@@]1(Cc2ccccc2CN=[N+]=[N-])N=C(c2ccc(OCCCO)cc2)O[C@H]1c1ccccc1,1.21
11,COc1cc2c(cc1OC)CN(C(=O)[C@H]1[C@@H]3C(=O)O[C@@H](c4ccccc4)[C@@H](c4ccccc4)N3[C@@H](c3ccc(O)cc3)[C@]13C(=O)Nc1ccc(C#CC4=CCCCC4)cc13)CC2,1.14
12,CN1C(=O)C2C=CC(C(O)c3cc(C(F)(F)F)cc(C(F)(F)F)c3)N(N3CCCCC3)C2C1=O (stereo unspecified),0.246
13,COCC(=C=CC[C@H](O)c1ccccc1OCCO)C[C@H](O)c1cc(Cl)cc(Cl)c1O,1.62
14,CCCN1C(=O)[C@]2(CCS(=O)(=O)c3ccccc3)N=C(c3ccc(OCCCO)cc3)O[C@@H]2c2ccccc21,0.533
15,COc1cc2c(cc1OC)CN(C(=O)[C@H]1[C@@H]3C(=O)O[C@@H](c4ccccc4)[C@@H](c4ccccc4)N3[C@@H](c3ccc(O)cc3)[C@]13C(=O)Nc1ccc(C#CCNC(N)=O)cc13)CC2,1.11
16,CN(C)CCCNC(=O)[C@@]1(C)c2ccccc2C(=O)N(Cc2cc(F)cc(C(F)(F)F)c2)[C@H]1c1ccc(CO)cc1,-1.23
17,O=C1C2C=CC(C(O)C3CCCCC3)N(Nc3ccc([N+](=O)[O-])cc3)C2C(=O)N1c1ccccc1 (stereo unspecified),-0.901
18,O=C1OCCC/C=C\[C@H]2OC34C=CCN(c5ccc6ccccc6c5)C(=O)[C@H]3N(CCCCCCO)C(=O)[C@@H]4C12 (stereo partly specified),-0.873
19,COCCOC(=O)N1C(=O)[C@@]2(c3cc(C#CCNC(N)=O)ccc31)[C@H](C(=O)NC[C@H](O)c1ccccc1)[C@H]1C(=O)O[C@H](c3ccccc3)[C@H](c3ccccc3)N1[C@@H]2c1ccccc1OCCO,1.04
20,CC(C)(C)OC(=O)CC[C@@]12N=C(c3ccc(OCCCO)cc3)O[C@@H]1c1ccccc1N(CCS(=O)(=O)c1ccccc1)C2=O,-0.122
21,COC(=O)[C@@]1(Cc2ccc(F)cc2)[C@H]2c3cc(C(=O)N4CCCC4)n(Cc4cc(C)n(C)n4)c3C[C@H]2CN1C(=O)c1ccccc1,0.533
22,COC(=O)c1c(CC[C@@H](CO)NC(=O)N2CCC[C@H]2Cn2cc(-c3ccccn3)nn2)oc(C(C)=O)c1C(=O)OC,0.0437
23,CCOC(=O)[C@H]1CC=C2CC1C(=O)N1CCC[C@@H]1[C@@H]2O[Si](C)(C)C(C)(C)C (stereo partly specified),-0.997
24,C=CCC(OC(C)=O)[C@@H]1[C@@H](N(Cc2ccc(-c3ccccc3)cc2)C(=O)Cc2ccc(F)cc2)c2cc(OCCCO)ccc2N1C(=O)c1ccc(-c2ccccc2)cc1 (stereo partly specified),0.152
25,CCOC(=O)C[C@H]1[C@H](OC(=O)Cc2ccc3c(c2)OCO3)[C@@H](NC(=O)c2ccc(-c3ccccc3)cc2)c2cc(OCCCO)ccc2N1C(=O)c1ccc2ccccc2n1,0.556
26,COCCCNC(=O)[C@@]1(Cc2ccccc2)N=C(c2ccc(OCCCO)cc2)O[C@H]1c1ccccc1,0.849
